Bioassay records from PubChem BioAssay.
Shown are actives, neighbours in structure and some others; about 3.5% of the full set was active somewhere.
Pf apPOL block: Pf-apPOL DNA polymerase inhibition; inhibition, % at 10 µM; actives 0.25% (n = 210,000); Recombinant Pf-apPOL, molecular beacon fluorescence, 1.5 h; AID 1794808
mHTT-CaM PPI inh: inhibitors of human mutant huntingtin-calmodulin interaction. P42858. AlphaScreen His-mHTT/GST-CaM binding, luminescence. inhibition, % at 15 µM. actives 3.6% (n = 190,000). AID 1671202;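 further: 0% = both proteins with DMSO and 100% = one protein alone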
Target sequence (P42858 whole entry, looked up, stated change not applied): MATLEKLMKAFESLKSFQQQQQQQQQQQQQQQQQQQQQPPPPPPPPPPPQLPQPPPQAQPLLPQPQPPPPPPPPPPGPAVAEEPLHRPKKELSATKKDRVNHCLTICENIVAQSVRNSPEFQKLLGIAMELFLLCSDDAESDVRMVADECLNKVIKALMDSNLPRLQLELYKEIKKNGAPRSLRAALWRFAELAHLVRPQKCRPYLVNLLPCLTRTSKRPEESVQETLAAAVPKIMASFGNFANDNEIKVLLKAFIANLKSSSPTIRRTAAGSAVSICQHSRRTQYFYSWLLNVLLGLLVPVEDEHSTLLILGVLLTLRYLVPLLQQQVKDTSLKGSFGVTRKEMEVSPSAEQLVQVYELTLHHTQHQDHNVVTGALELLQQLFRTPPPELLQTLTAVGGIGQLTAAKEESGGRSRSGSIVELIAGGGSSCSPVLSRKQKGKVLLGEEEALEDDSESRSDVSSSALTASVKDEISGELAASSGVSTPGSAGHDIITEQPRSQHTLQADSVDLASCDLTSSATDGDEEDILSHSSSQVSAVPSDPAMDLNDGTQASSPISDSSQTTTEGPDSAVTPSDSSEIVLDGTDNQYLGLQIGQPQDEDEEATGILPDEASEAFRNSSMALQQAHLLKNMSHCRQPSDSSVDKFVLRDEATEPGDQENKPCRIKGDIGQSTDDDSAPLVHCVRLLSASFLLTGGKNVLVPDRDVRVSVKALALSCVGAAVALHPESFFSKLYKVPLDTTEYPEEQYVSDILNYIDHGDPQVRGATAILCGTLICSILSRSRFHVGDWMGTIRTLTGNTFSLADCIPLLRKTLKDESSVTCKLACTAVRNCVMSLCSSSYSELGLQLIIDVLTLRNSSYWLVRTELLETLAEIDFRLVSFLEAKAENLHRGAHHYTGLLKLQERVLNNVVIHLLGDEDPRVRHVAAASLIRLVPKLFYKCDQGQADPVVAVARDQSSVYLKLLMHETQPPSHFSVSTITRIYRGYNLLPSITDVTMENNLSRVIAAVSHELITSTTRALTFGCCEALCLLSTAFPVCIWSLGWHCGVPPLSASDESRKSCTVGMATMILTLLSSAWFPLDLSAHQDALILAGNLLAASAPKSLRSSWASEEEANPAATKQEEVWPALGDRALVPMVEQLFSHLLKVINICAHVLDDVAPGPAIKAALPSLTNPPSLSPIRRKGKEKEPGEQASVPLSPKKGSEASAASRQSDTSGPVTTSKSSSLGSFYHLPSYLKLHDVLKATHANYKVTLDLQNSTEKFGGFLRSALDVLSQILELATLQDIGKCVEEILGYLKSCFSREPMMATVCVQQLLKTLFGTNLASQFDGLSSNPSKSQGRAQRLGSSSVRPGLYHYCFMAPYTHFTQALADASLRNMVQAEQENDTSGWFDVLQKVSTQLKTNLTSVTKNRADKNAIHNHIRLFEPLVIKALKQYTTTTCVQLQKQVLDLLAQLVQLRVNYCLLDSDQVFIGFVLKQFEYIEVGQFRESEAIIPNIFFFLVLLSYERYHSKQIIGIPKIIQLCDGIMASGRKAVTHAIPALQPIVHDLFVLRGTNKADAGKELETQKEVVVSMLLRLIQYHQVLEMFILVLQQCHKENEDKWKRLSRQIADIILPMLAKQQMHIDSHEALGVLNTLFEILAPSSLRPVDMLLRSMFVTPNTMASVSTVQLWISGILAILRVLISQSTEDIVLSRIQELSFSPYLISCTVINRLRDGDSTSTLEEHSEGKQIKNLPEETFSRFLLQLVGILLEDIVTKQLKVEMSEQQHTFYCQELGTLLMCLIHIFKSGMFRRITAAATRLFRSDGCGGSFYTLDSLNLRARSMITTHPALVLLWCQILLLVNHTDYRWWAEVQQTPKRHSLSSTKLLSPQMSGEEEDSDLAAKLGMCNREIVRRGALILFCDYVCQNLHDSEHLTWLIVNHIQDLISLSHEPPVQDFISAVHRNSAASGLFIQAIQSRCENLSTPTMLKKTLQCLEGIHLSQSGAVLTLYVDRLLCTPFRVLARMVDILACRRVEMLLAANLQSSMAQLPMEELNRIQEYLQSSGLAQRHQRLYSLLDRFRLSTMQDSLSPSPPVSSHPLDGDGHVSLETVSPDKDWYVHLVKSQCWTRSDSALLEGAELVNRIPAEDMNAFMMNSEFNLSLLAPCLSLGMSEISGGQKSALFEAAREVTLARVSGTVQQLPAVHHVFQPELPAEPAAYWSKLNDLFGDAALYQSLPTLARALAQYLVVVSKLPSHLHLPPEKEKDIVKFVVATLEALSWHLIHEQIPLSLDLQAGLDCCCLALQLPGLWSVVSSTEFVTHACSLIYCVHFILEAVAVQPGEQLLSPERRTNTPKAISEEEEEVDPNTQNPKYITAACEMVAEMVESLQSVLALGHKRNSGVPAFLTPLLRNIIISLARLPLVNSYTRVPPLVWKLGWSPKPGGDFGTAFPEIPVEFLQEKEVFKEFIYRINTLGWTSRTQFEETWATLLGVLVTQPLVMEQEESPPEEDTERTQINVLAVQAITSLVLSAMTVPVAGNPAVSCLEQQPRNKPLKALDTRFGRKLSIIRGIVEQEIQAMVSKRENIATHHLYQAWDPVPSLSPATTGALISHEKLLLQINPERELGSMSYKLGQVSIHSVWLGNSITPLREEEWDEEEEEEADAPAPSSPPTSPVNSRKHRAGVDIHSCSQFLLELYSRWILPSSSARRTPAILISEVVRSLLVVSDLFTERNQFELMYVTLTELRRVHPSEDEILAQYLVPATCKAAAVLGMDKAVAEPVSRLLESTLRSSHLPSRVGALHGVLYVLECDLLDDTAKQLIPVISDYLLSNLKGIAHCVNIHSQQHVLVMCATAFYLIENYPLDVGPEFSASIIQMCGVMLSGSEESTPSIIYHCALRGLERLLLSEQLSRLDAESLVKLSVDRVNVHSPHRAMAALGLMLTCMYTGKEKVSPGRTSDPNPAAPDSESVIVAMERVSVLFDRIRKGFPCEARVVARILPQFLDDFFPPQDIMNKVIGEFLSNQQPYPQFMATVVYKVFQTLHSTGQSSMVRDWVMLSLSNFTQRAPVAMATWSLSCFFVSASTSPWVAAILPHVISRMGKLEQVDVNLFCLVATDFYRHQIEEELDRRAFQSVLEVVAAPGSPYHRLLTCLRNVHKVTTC
Starred values were filed as active, the others as inactive; . = not tested or not shown. No stated cut-off is given here; in the data, active means inhibition above about 50%; inactive means the rest.

SMILES	Pf apPOL block	mHTT-CaM PPI inh
CC(=O)N(C)c1ccc(N=Cc2cc3c(cc2[N+](=O)[O-])OCO3)cc1	13	31
Cc1ccc(-c2nc(C(=O)Nc3ccc(F)cc3)cs2)n1C	2	58*
Cc1ccccc1NC(=O)C1CCCN(C(=O)c2ccccc2F)C1 (configuration not stated)	-13	32
Cc1[nH]nc(-c2ccc(O)c(C)c2O)c1Oc1ccc(F)cc1	8	55*
CC(C)(C)c1ccccc1OCC(O)CN1CCN(c2ccccc2)CC1 (configuration not stated)	-1	99*
CCN(CC)C(=O)C1CCN(c2nc3ccc(-c4cccs4)nc3s2)CC1	-1	64*
COc1ccc(C2CC(c3ccc(F)cc3)=NN2C(=O)CN2CCC(C)CC2)cc1 (configuration not stated)	-3	24
Cc1ccc(C)c(C(C)Sc2ncccc2C(=O)O)c1 (configuration not stated)	1	.
O=C(NCc1n[nH]c(=O)c2ccccc12)c1cccc2ccccc12	-2	-8
O=C(Cc1c[nH]c2ccccc12)N(Cc1cccs1)C1(C(=O)NC2CCCC2)CCCCC1	-6	0
CC(C)c1ccc(N2CC(C(=O)NCC3CCCO3)CC2=O)cc1 (configuration not stated)	-2	3
O=C(Nc1cccc(Cl)c1)c1ccc(C(F)(F)F)cc1	-5	-33
COc1ccc(C(C[N+](=O)[O-])c2c(C)[nH]c3ccccc23)c(OC)c1 (configuration not stated)	2	63*
O=C(NCCC1=CCCCC1)c1ccncc1	2	-3
COc1cccc(CN2CCc3nc(N4CCN(C)CC4)ncc3C2)c1	-3	29
O=C(NCc1csc(C2CCCN(C(=O)c3ccccc3)C2)n1)C1CCC1 (configuration not stated)	0	4
Cc1c(C(=O)N2CCC(c3nnc(C(C)C)o3)CC2)cnn1-c1ccccc1	0	-1
COc1ccc(C(=O)N2CCCN(C3CCN(CC4CC4)C3=O)CC2)c(C)c1 (configuration not stated)	0	19
COc1cc(OC)c2c(-c3ccccc3)cc(=O)oc2c1C(CCN1CCOCC1)c1ccc(N(C)C)cc1 (configuration not stated)	-6	94*
O=C(Nc1cccc2cccnc12)c1cccc([N+](=O)[O-])c1	1	-1
COc1ccc(CC(C)(O)CNC(=O)C(=O)Nc2cccc(Cl)c2C)cc1 (configuration not stated)	-3	-10
Cc1cccc(C)c1NC(=O)c1cc(S(=O)(=O)NCc2ccccc2Cl)ccc1F	-2	-1
O=C(CC(NCc1ccco1)C(=O)O)Nc1cc(Cl)ccc1O (configuration not stated)	1	5
O=C(CN1C(=O)c2ccccc2S1(=O)=O)N1CCCCCC1	51*	2
Nc1cc2c(cc1N)OCCO2	.	-5
SMILES	Pf apPOL block	mHTT-CaM PPI inh
O=C1OC(c2ccco2)=N/C1=C/c1ccc(Cl)cc1Cl	-5	-5
O=C(Cc1nc(-c2cnccn2)n[nH]1)NCc1ccccc1	4	24
Cc1ccc(C)c(NC(=O)C2CCCN(c3nc4c(s3)c(C)nn4-c3ccccc3)C2)c1 (configuration not stated)	-6	5
Cc1ccccc1CNC(=O)c1c(C)oc2ccn(C)c(=O)c12	5	14
CCOc1ccccc1C(=O)NCCSc1c(C)[nH]c2ccccc12	-6	71*
CC1(C)CC2CC(C)(CN2C(=O)/C(=C/c2ccco2)NC(=O)c2ccc(Cl)cc2)C1 (configuration not stated)	0	62*
COc1cc(C2=NOC(C(=O)Nc3ccc(F)cc3F)C2)cc(OC)c1OC (configuration not stated)	-2	4
COc1ccc(-c2cc(NC(=O)C(C)C)n(-c3ccc(C)cc3)n2)cc1	4	-9
CCOC1=NN(c2ccc([N+](=O)[O-])cc2)C(=O)/C1=C/c1cccc(Cl)c1Cl	-15	65*
O=C(C1CCN(c2nnc(-c3ccccc3)o2)CC1)N1CCN(c2ccccc2F)CC1	-5	7
Cc1ccc(N2C=C(C(=O)N3CCCCC3)S(=O)(=O)c3ccccc32)cc1C	0	58*
CCN(CC)c1nc(C)nc2sc(C(=O)Nc3cc(OC)ccc3OC)c(C)c12	-3	-4
Cc1cc(C)cc(N2CCN(C(=O)c3ccc(C(F)(F)F)cc3)C(C)C2=O)c1 (configuration not stated)	0	12
O=C1NC(=Nc2ccccc2)SC1Cc1cccc(Cl)c1 (configuration not stated)	9	-8
Cc1ccc(S(=O)(=O)N2CCC(c3noc(-c4ccccc4C)n3)CC2)cc1C	-2	-6
CCOC(=O)c1cccc(NC(=O)N2CC(CC)Oc3ccccc32)c1 (configuration not stated)	-3	-19
COc1ccc(NC(=O)CN(c2ccc(Cl)cc2)S(=O)(=O)c2ccccc2)cc1OC	-6	76*
O=C(CSC1=Nc2ccccc2C2=NC(c3ccccc3)C(=O)N12)NCc1ccccc1Cl (configuration not stated)	-4	7
CC(C)CC(=O)Nc1ccc(N2CCN(C(=O)c3ccccc3)CC2)nc1	-2	-2
CC1=C(C(=O)Nc2cccc(C(F)(F)F)c2)C(c2ccccc2)C2=C(CC(C)(C)CC2=O)N1 (configuration not stated)	1	92*
CCc1ccc(N(CC(=O)Nc2ccccc2OC)S(=O)(=O)c2ccccc2)cc1	1	-10
COCCn1c(C2CCN(S(=O)(=O)c3cccs3)C2)nc2ccncc21 (configuration not stated)	5	6
CC(C)(C)C(=O)N1CCCC1c1cccc(F)c1 (configuration not stated)	-3	1
O=C1OCCN1C(=O)[C@H]1[C@H](c2ccc(F)cc2)C(c2cccc(Cl)c2)=NN1c1ccc(Br)cc1	-4	94*
O=[N+]([O-])c1ccc(N2N=C(c3ccc(O)cc3)CC2c2ccc(F)cc2)cc1 (configuration not stated)	-6	98*
SMILES	Pf apPOL block	mHTT-CaM PPI inh
CCOc1ccccc1C1CC(c2ccc(F)cc2)Nc2nc(N)nn21 (configuration not stated)	-2	72*
N#CC1C(c2ccc3ccccc3n2)=CN(CC(=O)c2ccc([N+](=O)[O-])cc2)c2ccccc21 (configuration not stated)	75*	32
COc1ccccc1C1CN(C(=O)c2ccc(C)cc2)CC1C(=O)N1CCOCC1 (configuration not stated)	-4	7
Cc1cc2nn(-c3ccccc3)nc2cc1N	-2	30
CCC(=O)NC(c1ccc(C(C)C)cc1)c1cc([N+](=O)[O-])c2cccnc2c1O (configuration not stated)	-8	100*
Cc1sc2ccn(Cc3ccc(F)cc3)c(=O)c2c1C(=O)N1CCOCC1	1	12
COc1ccc(C(=O)CC2(O)C(=O)N(CCc3ccccc3)c3ccccc32)cc1[N+](=O)[O-] (configuration not stated)	15	71*
O=C(Nc1cccc(F)c1)C1CC(=O)N(CCc2c[nH]c3ccc(Cl)cc23)C1 (configuration not stated)	2	66*
CC12CCC(C(=O)N(c3nc4c(s3)CCCC4)C1=O)C2(C)C (configuration not stated)	4	-1
